The full ranking holds about 4,500 sequences; the median of “median log2 fold change of GCK-ALFA target abundance (FLAG IP / Myc IP barcode read proportion)” is about 0.078, and the lowest 2% start at about -0.6. Only a selection was taken, and the lowest values are over-represented in it overall.
B1: GBRAP_35_5547 (protein)
chain: DPETETVEMLLNTMEDIVLALPDVSPEDLETLTKHLIDLANLAIEEKPKNKELLERLIKALEEAIKIVEASDLPEEVKAELLKELEKARKEAEKLLEKVK
B2: GBRAP_35_5544 (protein)
chain: MEEEETVEMLLNTMEDIVLALPDVSPEEQLILTKHLIKLAKLAIEEKPKNKELLKRGIEALKEAIKIVKESDLPEEEKEKLLKELEEAKEKFEKLLKKVE
B3: GBRAP_35_5545 (protein)
chain: DFDEETVEMLLNTMEDIVLALPDVSPEEKLILARHLIDLAEKAIEEKPKNVELLKRGIEVLERAIEIVKASDLPEEEREELIERLEEVKEKFEKLLKENE
B4: GBRAP_128_3307 (protein)
chain: MDEELLEEARELIERLKEADEEEAAELVREIAELLEKATPEEREEIAELFEEALKELSAEKLDVVADTLRELIPKATPETANVLADLQVEALNLAEEKEE
B5: GBRAP_160_4379 (protein)
chain: SEELKELKEEVKKLKEEFKEEAKDLSTAEVRTLAIGVLSEIAALVWSNEAVSEETKDKIMKIIDDAIAKIRANADASPEEIVAIVTEAFDKIIELIEKEE
B6: GBRAP_125_3112 (protein)
chain: NMEEILEALRIILKALGFDEEEIEEAVRLAREYGIKGTMIAAALALGWEEVAELLEKLSEEEVKEALLRTAEKIKENPELTPEEVKELLKEVLKEILEKK
B7: GBRAP_11_2866 (protein)
chain: NKEKLKEIAELLEKLIEVLERLLEEGVDNEELREEALKLAKEILELVKKYSDEADVKLAEYALELLEKAEEDPANAEQYVQEALAFARVLLGNVLLRIDE
B8: GBRAP_52_6101 (protein)
chain: AAAEAEALVERLLALVRAGREAEARAEAAALAAEMDEARLRVLTEALAARARAAAPEDLDAVWRLAELLADELEAAGWPDVLVDDLLAATAAALYERELA
B9: GBRAP_128_3576 (protein)
chain: SDEEILEKAKELIKKIIESDVEEAKKYAEELAKLLKEADPETREKIVELILEALPKLSVEKLEVLADVFREQRPKADPETANLLAEIEVEALNEAVEKEE
B10: GBRAP_166_4948 (protein)
chain: SLEEVIEETREFIRELAERMKTLNDEERLDALIEIAERLEEARKAGVSEEDLLELVREALELVKEAGGSVEQFVGALDMFVDLDEEELDKVAEIAEEVKA
B11: GBRAP_137_3672 (protein)
chain: MIDAKIEIEDGLAYAELTYKGSLEEAKKAAEIAEEIAGKIPGIAISTKVDEDGTLTIDLGGTLEQIMKFLKELAKALNVTINVTIKDLDTGETTKETIKA
B12: GBRAP_160_4310 (protein)
chain: KEELEALKKEVKEIFEEAKKLIEGETKEQQKAIVKVALGEVILLAFESPAITEEAEEKIAEIADEAIATLDANPDLTTEEIKKLLEEAEKKILELIEKLK
B13: GBRAP_74_6571 (protein)
chain: MEKYTKEMKAAAAAGDVKKAIKIVEEMIEKGIKKVSAEFLNALATIAEKHLPKATPEEQERFIDAASELVDLVLESEQDEETYKALNKLITALYEAELAR
B14: GBRAP_57_6475 (protein)
chain: MERLKAVEEAAERALALIDARAPREEILAAVRELAELLSEETLRDVLLIADPEAPEDLSKEEAIARLVALAAAYLDAGDYDGLRRLVELMLGTAEMDFEE
B15: GBRAP_39_5697 (protein)
chain: EREEEAEDTFSYLEAIGAKYQVEEKISLEEARERTRELAERFIKEHPEIAEVLKELLELAEKAGDLAILALLGLLLRAEEGTPLEEIKKDAELLIEYLKS
B16: GBRAP_125_2965 (protein)
chain: SEEEALEALAIIAKALGFDEDEVEEAVELARRFGLKKTLIALFLAEGYEEVADLVEKLTEEEAREVAKKLAEEIKKNPELTPEEVVELAKKLFEEVIAKK
B17: GBRAP_80_6822 (protein)
chain: MEEELEANLKALEAVDPEIAKIVREIVEIARELGVPLETLVRLAKAILELAKVDKEKARELAEELLEELREEREEGDREGALAELVDAESEALLEVEELE
B18: GBRAP_184_5158 (protein)
chain: KVLERTIEADNLEELKKKLKEIKEEAAKTKADLIVVLNLKELTKEMLETALSTLGEIKKEGLAPSITLLIENEMNDEQIDFALKLADEAGVTLVVAIPDE
B19: GBRAP_160_4463 (protein)
chain: KEEVKEAVEELRERVEEVLEDSENMSPEQILLAVAVEVGSSLLEWEEEGKISDEQAEILAKAIDELLRLAKEEKNASPEEAKKRAREIVEKAAKEILAAA
B20: GBRAP_78_6736 (protein)
chain: EIEELIDKALEELNRAARLAQQFPLEEQTELLDLIIDASTLLEEAEEEGFDLKLLEEALKKLKEALKLAKKLKTPLAEKLAKELEEAIKLVEKAIKLVKE
B21: GBRAP_128_3567 (protein)
chain: STAAAVAQARALLEAIKAGDAATRRAAAEALVALLAAADPETREAITAEILERLPELSAEDLEVLADVFRAARPAADPATAEALAEIQVEALNEREEKEE
B22: GBRAP_35_5597 (protein)
chain: DTDQLAVDSLIDMIEATIEGIPELPVDTLVSITNLLIKDAEELRKQLKNNVEALERIAKALEKLKEALKKHHGDNPKVQETIEKVEKAIKELKEQAKKAL
B23: GBRAP_184_5329 (protein)
chain: KTLEVHIENLPIEEIKKKVEEALKEAAAQGAALSIYIDASGYSIEEIKELIEYIGELAKKYGVKDVTLGIDKAVNEEEADILIEIADKYGIRLVLPLEDE
B24: GBRAP_184_5332 (protein)
chain: KTLEVHIENLPIEEIIKKVEEAAKKAAEEGADLLISIDASGYSIEEIIELIKKIGEIAKKYGVKNVTLGIDKEVNEEEADKLIEEADKYGIRLVLPLKDE
B25: GBRAP_83_6990 (protein)
chain: KEKITVAANGDDIEEAAEIVIDLTKEEGYEVDVEIIATKEDWEKVLEMVERLAEAGIETDITVLAEGITEEEAKEKQKELEEIAKEHGVNINVKVYAIEP
B26: GBRAP_83_6970 (protein)
chain: MEKVDVVTTPDHVEEAAEAARDLAEEEGYEVTVILVGSPEEVLKSAEIVAEKLKDIKNVSIRAAVRGVRKEEAEKTKKKLEEIGKKYGLKVEFDAELIEE
B27: GBRAP_106_2555 (protein)
chain: SEEEKFEKLIKESREEAEKEIADTRAWLAARRDQLTPEEIRAIETYTKKYLVAKILHKAIEAGFITKEEAEEILKEALSKTDFTPEEAVKFTLEKIKELY
B28: GBRAP_160_4809 (protein)
chain: MEKAEKLLEEARKDLLETAEASKDLPIEDRARLLEAEGYTSILDFEEELNISDETEEKLAQVVDDLVATLLANPDLSDEEVLALVEEAAEKMKEIVKEEV
B29: GBRAP_160_4810 (protein)
chain: KEKAEKLMEEARKDLLETAEASADLPIEDRARLLEAEGYTSILDFEEELNISDETEEELDEVVDDLVARLLANPDLSREEVLALVEEAVERMKEIVEKEV

The binders below were run against GABARAP, O95166 (assay: median log2 fold change of GCK-ALFA target abundance (FLAG IP / Myc IP barcode read proportion) (log2 ratio); each designed protein is fused to an ALFA-tag nanobody in HEK293 cells to bring the named protein to FLAG-tagged glucokinase (GCK); Myc marks an untargeted standard; higher = target protein stabilised (more abundant)). Details: target protein: 3xFLAG-MCP-GCK-ALFA reporter; HEK293 landing pad (RPLP).
Description: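 LABEL-seq trans screen in HEK293 landing-pad cells. Each de novo designed 100-aa effector handle, binding the indicated effector (E3 ligase, DUB or autophagy protein), is fused to a constant NbALFA target handle and induced with 2 ug/mL doxycycline. A FLAG-MCP-GCK-ALFA target and a Myc-MCP standard reporter were transfected, and after 48 h circRNA barcodes were recovered by anti-FLAG and anti-Myc IP and sequenced. The value is the median across barcodes (at least 3 per design) of log2(FLAG/Myc read-proportion ratio), with the two transfection replicates pooled. Negative values mean degradation and positive values mean stabilisation of the target.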

Sequence of GABARAP, O95166 (O95166 whole entry, the tested form may be a part): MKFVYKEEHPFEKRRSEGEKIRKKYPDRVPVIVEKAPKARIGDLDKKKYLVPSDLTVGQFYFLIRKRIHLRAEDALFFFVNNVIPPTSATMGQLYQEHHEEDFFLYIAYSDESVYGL

Binder	median log2 fold change
B1	0.0216
B2	-0.612
B3	0.127
B4	0.0926
B5	0.234
B6	-0.66
B7	-0.0773
B8	-0.279
B9	0.00207
B10	0.0139
B11	0.117
B12	-0.615
B13	-0.298
B14	0.257
B15	0.186
B16	-0.872
B17	-0.574
B18	-0.0197
B19	-0.697
B20	-0.0442
B21	0.197
B22	0.00193
B23	-0.086
B24	-0.598
B25	-0.0785
B26	0.197
B27	-0.507
B28	-0.35
B29	-0.669
